D2 ag-1: activates the human D2 dopamine receptor | AID 624465 | activation, % (test concentration not listed) | actives 0.084% (n = 360,000) | DiscoveRx PathHunter D2 beta-arrestin, luminescence, 90 min; 100% = 57 uM dopamine signal | P14416; in the data active = activation above about 40%
Target sequence (P14416 whole entry, looked up): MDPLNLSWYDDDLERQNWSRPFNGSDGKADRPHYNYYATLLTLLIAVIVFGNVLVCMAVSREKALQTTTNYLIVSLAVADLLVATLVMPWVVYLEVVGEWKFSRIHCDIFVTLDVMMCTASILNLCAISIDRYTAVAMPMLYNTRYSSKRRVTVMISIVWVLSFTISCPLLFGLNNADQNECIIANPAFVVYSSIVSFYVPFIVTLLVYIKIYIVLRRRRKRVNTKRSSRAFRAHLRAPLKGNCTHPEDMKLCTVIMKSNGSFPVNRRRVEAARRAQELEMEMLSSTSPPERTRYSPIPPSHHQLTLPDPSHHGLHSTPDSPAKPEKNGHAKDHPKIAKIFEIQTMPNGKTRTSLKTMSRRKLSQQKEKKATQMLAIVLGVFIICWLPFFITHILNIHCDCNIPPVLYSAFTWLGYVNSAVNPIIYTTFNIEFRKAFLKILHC
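Agonist mode: compounds alone added to overnight-plated D2 PathHunter cells for 90 min at 37 C, with 57 uM final dopamine (EC100) defining full response. Beta-arrestin recruitment detected by chemiluminescent reagent, read after 1 h at ambient temperature.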
LDHA block: blocks human lactate dehydrogenase A | P00338 | purified LDHA, NADH/diaphorase-resazurin fluorescence; active compounds read low | activity change, % (values are at about 110 or 230 µM) | actives 0.15% (n = 480,000) | AID 1347041; in the data active = activity change below about -30%;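 also: plate controls were DMSO wells for no effect and wells without enzyme for full effect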
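Human LDH5 (2 nM) was incubated with 0.06 mM NADH and 0.2 mM pyruvate for 5 min at room temperature in Tris pH 7.4. Remaining NADH was coupled through diaphorase/resazurin, and resorufin fluorescence was read at 0 and 20 min.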
D2 PAM-1: positively modulates the human D2 dopamine receptor allosterically | HEK293 T-REx D2, calcium flux, EC20 dopamine potentiation | AID 485347 | P14416 | actives 0.34% (n = 340,000) | potentiation, % at 10 µM;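 active = potentiation over 3 SD above the plate norm, cut at about 30% in these data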; also: 0% is about no effect
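Tetracycline-induced HEK293 T-REx cells force-coupled to calcium signalling expressed D2; compounds were pin-added after a 10 s baseline, read kinetically 180 s, then an EC20 dopamine challenge followed with a further 180 s calcium read.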
D2 ag-2: agonists of human D2 dopamine receptor | activation, % at 2 µM | actives 0.53% (n = 340,000) | P14416 | HEK293 T-REx D2 cells, calcium flux agonist mode;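 active = activation over 3 SD above normal in the single-dose calcium agonist read, cut at about 30% in these data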; also: 0% is about no effect
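Agonism is scored from calcium flux in a force-coupled, inducible HEK293 cell line expressing D2, read kinetically for 180 s after compound addition against dopamine controls.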
D2 PAM-2: potentiates the human D2 dopamine receptor allosterically | P14416 | DiscoveRx D2 beta-arrestin cells, luminescence, 90 min; 100% = 57 uM dopamine signal | potentiation, % (concentration not given with the values) | actives 0.23% (n = 360,000) | AID 624464; in the data active = potentiation above about 50%
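PathHunter beta-arrestin assay in DiscoveRx D2 cells. Compounds were added with an EC20 of dopamine (50 nM final) for 90 min at 37 deg C. Luminescence was read 1 h after detection reagent, with 57 uM dopamine as the EC100 control.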
D2 antag: antagonists of human D2 dopamine receptor; P14416; HEK293 TREx D2 cells, calcium flux, dopamine EC80; inhibition, % at 10 µM; actives 2% (n = 340,000); AID 485344; in the data active = inhibition above about 30%; inactive = below that, where a call was filed; also: 0% is about no effect
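Calcium flux kinetic readout in an inducible HEK293 TREx D2 line plated overnight at 30 C. After 180 s compound exposure, an EC80 dopamine challenge follows with another 180 s kinetic read to detect antagonism.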
* = called active by the depositor; / = no result given; ! = not active in a repeat. Sampled rows, rich in hits. Any-hit rate of the full collection: about 2.1%.

SMILES | D2 ag-1 | LDHA block | D2 PAM-1 | D2 ag-2 | D2 PAM-2 | D2 antag
O=C1C(=Cc2cn(-c3ccccc3)nc2-c2ccc(OCc3ccccc3F)cc2)SC(=S)N1CCS(=O)(=O)O | -3 | -34* | / | / | 0 | /
O=C(NN1CCOCC1)c1ccccc1Br | -2 | 0 | 33* | 1 | -2 | 11
N#Cc1cccc(C(=O)OCc2ccccn2)c1 | / | -11 | / | / | / | /
CCS(=O)(=O)N1CCN(Cc2ccccc2OC)CC1 | -1 | -31* | -13 | 0 | -1 | 5
O=C(Nc1cccc(C(=O)Nc2ccc(S(=O)(=O)O)c3cc(S(=O)(=O)O)cc(S(=O)(=O)O)c23)c1)Nc1cccc(C(=O)Nc2ccc(S(=O)(=O)O)c3cc(S(=O)(=O)O)cc(S(=O)(=O)O)c23)c1 | / | -112* | / | / | / | /
COc1ccc(/C=N/N(C(C)=O)c2nc(-c3ccc(C)cc3)cs2)cc1 | -1 | 2 | 30* | -1 | 18 | -21
O=C(COc1c(CO)cc(F)cc1CO)Nc1ccc(Cl)cc1F | / | -1 | / | / | / | /
OC(CN1CCN(c2ccccn2)CC1)Cn1c2ccccc2c2ccccc21 (stereo not drawn) | 8 | 1 | -19 | 2 | -6 | 2
COc1ccc(N2CCN(c3nc(Cl)nc(Nc4ccc(F)cc4)n3)CC2)cc1 | 0 | -2 | 1 | 4 | -1 | 4
O=c1c(N2CCN(Cc3ccccc3)CC2)csc2ccc(Br)cc12 | / | 2 | / | / | / | /
Cc1ccc2oc(C(Cl)(Cl)Cl)cc(=O)c2c1 | 9 | -2 | -4 | -1 | 76* | 3
COC(=O)C1C2CC3c4[nH]c5cc(OC)ccc5c4CCN3CC2CC(O)C1OC (stereo not drawn) | 5 | 10 | / | / | -18 | /
CN1CCc2cc(Cl)c(O)cc2[C@@H](c2ccccc2)C1 | -5 | -3 | -28 | 2 | -41 | -5
O=C(Nc1cccc(S(=O)(=O)NC2=NCCCCC2)c1)c1cc(-c2ccncc2)nc2ccccc12 | -3 | -8 | 6 | 2 | 98* | -4
COc1ccc(S(N)(=O)=O)cc1-c1nnc2c3ccccc3c(C)nn12 | 1 | -5 | -3 | 0 | 0 | 30*
Cc1cc(C)n2nnnc2n1 | -1 | -8 | -7 | 1 | -8 | 38*
COc1ccc(C(=O)/C(C#N)=C\c2cc(Br)ccc2OC)cc1 | / | 1 | / | / | / | /
Cc1cccc(CN2CCc3c([nH]c4ccccc34)C2)c1 | -6 | -11 | -23 | 1 | -11 | 56*
O=C(O)CC(NC(=O)C12CC3CC(CC(C3)C1)C2)c1cc([N+](=O)[O-])ccc1Cl (stereo not drawn) | -4 | -5 | 10 | -2 | 3 | 72*
CCOC(=O)c1cc2c(Cl)cc(Cl)cc2[nH]1 | / | 8 | / | / | / | /
CC1(C)CCC(C)(C)c2cc([S+](=O)([O-])N3CCN([S+](=O)([O-])c4c(F)cccc4F)CC3)ccc21 | / | -13 | / | / | / | /
COc1ccc(/C=C/C(=O)Nc2ccccc2C(=O)O)cc1 | 1 | -14 | -1 | 4 | 9 | 34*
Cc1ccc(-n2ncc3c(=O)[nH]c(SCC(=O)NCC4CCCO4)nc32)cc1 (stereo not drawn) | 0 | -8 | / | / | -2 | /
CCOc1ccc(/C=C2/C(=O)N(c3ccc(OC)cc3)C(=S)N2CC(=O)OC)cc1OCC | -4 | -2 | -2 | 1 | 10 | 17
COc1ccc(-c2cc(C#N)nc(N3CCN(C)CC3)n2)cc1 | -4 | -5 | -21 | -4 | -20 | 55*
SMILES | D2 ag-1 | LDHA block | D2 PAM-1 | D2 ag-2 | D2 PAM-2 | D2 antag
O=C(Nc1ccc(NC(=O)c2ccc([N+](=O)[O-])o2)cc1Cl)c1ccco1 | 14 | -12 | -22 | 1 | 13 | 40*
O=C(N1CCCCC1)N1CCN(S(=O)(=O)c2ccccc2)CC1 | 1 | -1 | 70* | 1 | -13 | 8
COc1ccc2cc(C(=O)NCCCN(C)C)[nH]c2c1 | / | -2 | / | / | / | /
Cc1cccc2nc(CSc3ccc4ccccc4n3)cc(=O)n12 | / | -3 | / | / | / | /
COc1ccc(NC(=O)NCCN2CCN(c3cccc(Cl)c3)CC2)cc1 | 2 | -2 | 15 | 0 | -10 | 36*
Oc1ccccc1NCC(O)Cn1ccc2ccccc21 (stereo not drawn) | 14 | -1 | -2 | -1 | 58* | -11
Cc1cc(C(=O)N2CCN(C/C=C/c3ccccc3)CC2)no1 | 0 | -1 | 1 | 1 | -9 | 6
COc1ccc(OC)c(/C=N/NC(=O)CCc2n[nH]c(=O)[nH]c2=O)c1 | 0 | 0 | -2 | -1 | -7 | 0
Cc1[nH]c2ccccc2c1C(=O)COC(=O)Cc1c[nH]c2ccccc12 | / | 3 | / | / | / | /
CCN(CC)S(=O)(=O)c1ccc(OCC(=O)NC(=O)c2ccccc2OC)c([N+](=O)[O-])c1 | 6 | -3 | -2 | 0 | 55* | -4
COC(=O)c1c(NC(=O)C(=O)NCC2CCCO2)sc2c1CC(C)(C)OC2 (stereo not drawn) | -1 | -2 | -13 | 0 | -27 | 36*
COc1c(C)cc(Br)cc1C(=O)Nc1ccccc1C | -9 | -8 | -3 | -2 | -5 | 8
COc1cc(/C=C2\SC(=O)N(CC(=O)Nc3ccccc3F)C2=O)cc(Cl)c1O | 5 | -1 | -6 | 41* | 3 | 18
CCOC(=O)CNC(=O)CSc1nnc(-c2ccc(OC)cc2)n1CC | -1 | -9 | 9 | 1 | -10 | 35*
CCCC(=O)CN1C(=O)C2(OCCO2)c2ccccc21 | -1 | -3 | 36* | 0 | -17 | -13
CSc1ccc2c(c1)C(N1CCN(C)CC1)Cc1ccccc1S2 (stereo not drawn) | -4 | -8 | -27 | 2 | -29 | 81*
COc1ccc2[nH]c(C(=O)Nc3ccc(C)c(F)c3)cc2c1 | -1 | -7 | 12 | -1 | -3 | -15
CCc1ccc(OCC(=O)Nc2ccc3oc(-c4ccccc4)nc3c2)c(-n2cnnc2)c1 | / | -1 | / | / | / | /
c1ccc(Cc2cc[n+](Cc3ccccn3)cc2)cc1 | -2 | 0 | 9 | 0 | -2 | 42*
C/C(=N/NC(=S)Nc1ccc(Cl)cc1)c1ccc(Br)cc1 | / | -23 | / | / | / | /
CN(C)c1ccc(-c2nn3c(CN4CCCCC4)nnc3s2)cc1 | / | 0 | / | / | / | /
Cc1ccc(-c2cc(C(=O)Nc3cc(F)ccc3F)c3ccccc3n2)o1 | / | -7 | / | / | / | /
O=C(O)c1cc(Sc2ccccc2C(F)(F)F)nc2ccccc12 | / | 8 | / | / | / | /
Cc1ccc(CN2CCC(c3cc(-c4cccs4)n[nH]3)CC2)cc1 | 1 | -6 | -21 | 1 | -18 | 70*
CS(=O)(=O)NC1CCN(Cc2ccccc2)CC1 | -1 | -3 | -6 | 0 | -9 | 29
